# PubChem BioAssay (NCI)
# About 79,000 compounds went through this panel and 15% of them were active in at least one assay; those are over-represented in the sample as a whole. Values without a mark were called inactive. Calls of active or inactive are those of the source. No stated cut-off is given here; in the data, active means growth inhibition above about 70%; inactive means the rest.
# How the values were obtained:
# [1] = NCI Yeast Anticancer Drug Screen. Data for the rad52 strain (AID 147);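 further: 0% = growth of vehicle-treated control cultures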; settings: S. cerevisiae rad52 mutant growth inhibition, stronger effect = higher value
# Procedure, shortened: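 Genetically altered yeast (DNA damage repair defect) treated with compound; inhibition calculated relative to vehicle.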
# [2] = NCI Yeast Anticancer Drug Screen. Data for the wt1 strain (AID 149);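 further: 0% = growth of vehicle-treated wt1 cultures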; settings: S. cerevisiae wt1 strain (SPY 50644) growth inhibition, stronger effect = higher value
# Procedure, shortened: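 Readout: yeast growth inhibition, normalised to vehicle controls, in the wt1 strain exposed to test compounds.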
# [3] = NCI Yeast Anticancer Drug Screen. Data for the rad50EPP+ strain (AID 151);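 further: 0% = growth of vehicle-treated control cultures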; settings: S. cerevisiae rad50 mutant strain, stronger effect = higher value
# Procedure, shortened: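 Strain rad50EPP+; compound exposure; % growth inhibition vs vehicle.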
# [4] = NCI Yeast Anticancer Drug Screen. Data for the mgt1 strain (AID 153); settings: S. cerevisiae mgt1 mutant growth inhibition, stronger effect = higher value
# Procedure, shortened: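 Read-out: yeast growth inhibition vs vehicle control. Strain mgt1, drawn from a panel altered in DNA damage repair or cell cycle control.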
# [5] = NCI Yeast Anticancer Drug Screen. Data for the rad50 strain (AID 155);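 further: 0% = growth of vehicle-only cultures of the same strain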; settings: S. cerevisiae rad50 strain growth inhibition, stronger effect = higher value
# Procedure, shortened: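 Compounds were tested on a yeast strain with an engineered DNA damage repair alteration; the reported value is growth inhibition normalised to vehicle treatment.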
# [6] = NCI Yeast Anticancer Drug Screen. Data for the mec2-1 strain (AID 157); settings: S. cerevisiae mec2-1 strain, stronger effect = higher value
# Procedure, shortened: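 Cells of the genetically defined mec2-1 yeast strain are incubated with test compound. Inhibition of growth is calculated against vehicle-treated controls.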
# [7] = NCI Yeast Anticancer Drug Screen. Data for the rad14 strain (AID 159);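 further: 0% = growth of vehicle-treated control cultures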; settings: S. cerevisiae rad14 strain growth inhibition, stronger effect = higher value
# Procedure, shortened: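 Compound-treated yeast with a defined DNA-repair lesion; growth inhibition normalised to vehicle-treated cultures.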
# [8] = NCI Yeast Anticancer Drug Screen. Data for the sgs1 mgt1 strain (AID 161);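 further: 0% = growth of cultures given vehicle only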; settings: S. cerevisiae sgs1 mgt1 strain, stronger effect = higher value
# Procedure, shortened: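 Genetically altered yeast, compound exposure, growth inhibition relative to vehicle.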
# [9] = NCI Yeast Anticancer Drug Screen. Data for the CLN2oe strain (AID 163);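 further: 0% = growth of vehicle-only control cultures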; settings: S. cerevisiae CLN2oe strain, stronger effect = higher value
# Procedure, shortened: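 Strain altered in cell-cycle control, incubated with compound; growth compared to solvent-treated controls.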
# [10] = NCI Yeast Anticancer Drug Screen. Data for the cln2 rad14 strain (AID 165);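 further: 0% = growth equal to vehicle treated cultures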; settings: S. cerevisiae cln2 rad14 strain, stronger effect = higher value
# Procedure, shortened: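 The screen exposed genetically defined yeast (cln2 rad14) to test compounds and scored growth inhibition relative to vehicle-treated controls.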
# [11] = NCI Yeast Anticancer Drug Screen. Data for the bub3 strain (AID 167); settings: S. cerevisiae bub3 mutant strain, stronger effect = higher value
# Procedure, shortened: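 Growth of a checkpoint-deficient yeast mutant is measured after compound exposure. Values represent inhibition relative to vehicle.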
# [12] = NCI Yeast Anticancer Drug Screen. Data for the wt2 strain (AID 169);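 further: 0% = growth of vehicle-treated yeast cultures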; settings: S. cerevisiae wt2 strain growth inhibition, stronger effect = higher value
# Procedure, shortened: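 Steps: yeast strain treated with compound; growth recorded; inhibition calculated relative to cultures given vehicle alone.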
# [13] = NCI Yeast Anticancer Drug Screen. Data for the sgs1 strain (AID 173);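 further: 0% = growth of vehicle-only control cultures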; settings: S. cerevisiae sgs1 mutant, stronger effect = higher value
# Procedure, shortened: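 Inhibition of yeast growth served as the measure. The mutant strain was treated with each compound, and growth was normalised to cultures receiving vehicle alone.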
# [14] = NCI Yeast Anticancer Drug Screen. Data for the mlh1 rad18 strain (AID 175); settings: S. cerevisiae mlh1 rad18 strain growth inhibition, stronger effect = higher value
# Procedure, shortened: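 Compound-treated yeast growth, normalised to vehicle controls. Strain bears defined DNA repair mutations.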
# [15] = NCI Yeast Anticancer Drug Screen. Data for the rad18 strain (AID 177); settings: S. cerevisiae rad18 mutant growth inhibition, stronger effect = higher value
# Procedure, shortened: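 Inhibition values reflect reduced yeast growth compared with vehicle-treated controls, using a strain engineered with a DNA damage repair defect.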
# [16] = NCI Yeast Anticancer Drug Screen. Data for the mlh1 strain (AID 171);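 further: 0% = growth of vehicle-treated control cultures of the same strain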; settings: S. cerevisiae mlh1 strain growth inhibition, stronger effect = higher value
# Procedure, shortened: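 Yeast screen: mutant strain plus compound, growth scored against vehicle control wells.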
# [17] = at 5.0 µM (retest, dose inferred, filed as 0.5)
# [18] = at 50.0 µM (retest, dose inferred, filed as 5.0)
smiles,measurement,setting,value
COc1ccc(C(=O)c2ccccc2C(=O)c2ccccc2OC)cc1,growth inhibition,[1]; at 1.2 µM,-1%
same,growth inhibition,[1]; at 3.7 µM,-2%
same,growth inhibition,[1]; at 11.0 µM,1%
same,growth inhibition,[1]; at 33.0 µM,6%
same,growth inhibition,[1]; at 100.0 µM,14%
same,growth inhibition,[2]; at 1.2 µM,-2%
same,growth inhibition,[2]; at 3.7 µM,1%
same,growth inhibition,[2]; at 11.0 µM,-6%
same,growth inhibition,[2]; at 33.0 µM,-7%
same,growth inhibition,[2]; at 100.0 µM,-4%
same,growth inhibition,[3]; at 1.2 µM,5%
same,growth inhibition,[3]; at 3.7 µM,9%
same,growth inhibition,[3]; at 11.0 µM,11%
same,growth inhibition,[3]; at 33.0 µM,15%
same,growth inhibition,[3]; at 100.0 µM,13%
same,growth inhibition,[4]; at 1.2 µM,-1%
same,growth inhibition,[4]; at 3.7 µM,-1%
same,growth inhibition,[4]; at 11.0 µM,-2%
same,growth inhibition,[4]; at 33.0 µM,-1%
same,growth inhibition,[4]; at 100.0 µM,7%
same,growth inhibition,[5]; at 1.2 µM,-1%
same,growth inhibition,[5]; at 3.7 µM,1%
same,growth inhibition,[5]; [17],7%
same,growth inhibition,[5]; at 11.0 µM,-1%
same,growth inhibition,[5]; at 33.0 µM,4%
same,growth inhibition,[5]; [18],46%
same,growth inhibition,[5]; at 50.0 µM,12.8%
same,growth inhibition,[5]; at 100.0 µM,10%
same,growth inhibition,[6]; at 1.2 µM,-2%
same,growth inhibition,[6]; at 3.7 µM,1%
same,growth inhibition,[6]; [17],-10%
same,growth inhibition,[6]; at 11.0 µM,1%
same,growth inhibition,[6]; at 33.0 µM,7%
same,growth inhibition,[6]; [18],16%
same,growth inhibition,[6]; at 50.0 µM,10.1%
same,growth inhibition,[6]; at 100.0 µM,11%
same,growth inhibition,[7]; at 1.2 µM,-3%
same,growth inhibition,[7]; at 3.7 µM,-5%
same,growth inhibition,[7]; at 11.0 µM,-5%
same,growth inhibition,[7]; at 33.0 µM,-1%
same,growth inhibition,[7]; at 100.0 µM,8%
same,growth inhibition,[8]; [17],17%
same,growth inhibition,[8]; [18],55%
same,growth inhibition,[8]; at 50.0 µM,15.4%
same,growth inhibition,[9]; at 1.2 µM,2%
same,growth inhibition,[9]; at 3.7 µM,-15%
same,growth inhibition,[9]; at 11.0 µM,0%
same,growth inhibition,[9]; at 33.0 µM,7%
same,growth inhibition,[9]; at 100.0 µM,24%
same,growth inhibition,[10]; [17],9%
same,growth inhibition,[10]; [18],35%
same,growth inhibition,[10]; at 50.0 µM,13.7%
same,growth inhibition,[11]; at 1.2 µM,-1%
same,growth inhibition,[11]; at 3.7 µM,3%
same,growth inhibition,[11]; [17],16%
same,growth inhibition,[11]; at 11.0 µM,7%
same,growth inhibition,[11]; at 33.0 µM,27%
same,growth inhibition,[11]; [18],79% (active)
same,growth inhibition,[11]; at 50.0 µM,39.5%
same,growth inhibition,[11]; at 100.0 µM,43%
same,growth inhibition,[12]; at 1.2 µM,-1%
same,growth inhibition,[12]; at 3.7 µM,-2%
same,growth inhibition,[12]; at 11.0 µM,-5%
same,growth inhibition,[12]; at 33.0 µM,-2%
same,growth inhibition,[12]; at 100.0 µM,1%
same,growth inhibition,[13]; at 1.2 µM,-1%
same,growth inhibition,[13]; at 3.7 µM,-2%
same,growth inhibition,[13]; at 11.0 µM,0%
same,growth inhibition,[13]; at 33.0 µM,9%
same,growth inhibition,[13]; at 100.0 µM,15%
same,growth inhibition,[14]; [17],30%
same,growth inhibition,[14]; [18],68%
same,growth inhibition,[14]; at 50.0 µM,20.7%
same,growth inhibition,[15]; at 1.2 µM,-1%
same,growth inhibition,[15]; at 3.7 µM,-5%
same,growth inhibition,[15]; at 11.0 µM,-4%
same,growth inhibition,[15]; at 33.0 µM,3%
same,growth inhibition,[15]; at 100.0 µM,12%
Cc1ccc2nc(-c3cccc([N+](=O)[O-])c3)oc(=O)c2c1,growth inhibition,[1]; at 1.2 µM,3%
same,growth inhibition,[1]; at 3.7 µM,6%
same,growth inhibition,[1]; at 11.0 µM,1%
same,growth inhibition,[1]; at 33.0 µM,-4%
same,growth inhibition,[1]; at 100.0 µM,-10%
same,growth inhibition,[2]; at 1.2 µM,-7%
same,growth inhibition,[2]; at 3.7 µM,-3%
same,growth inhibition,[2]; at 11.0 µM,-6%
same,growth inhibition,[2]; at 33.0 µM,-15%
same,growth inhibition,[2]; at 100.0 µM,-20%
same,growth inhibition,[3]; at 1.2 µM,-12%
same,growth inhibition,[3]; at 3.7 µM,12%
same,growth inhibition,[3]; at 11.0 µM,18%
same,growth inhibition,[3]; at 33.0 µM,15%
same,growth inhibition,[3]; at 100.0 µM,27%
same,growth inhibition,[4]; at 1.2 µM,-29%
same,growth inhibition,[4]; at 3.7 µM,-25%
same,growth inhibition,[4]; at 11.0 µM,-25%
same,growth inhibition,[4]; at 33.0 µM,-26%
same,growth inhibition,[4]; at 100.0 µM,-18%
same,growth inhibition,[5]; at 1.2 µM,-21%
same,growth inhibition,[5]; at 3.7 µM,-19%
same,growth inhibition,[5]; [17],31%
same,growth inhibition,[5]; at 11.0 µM,-34%
same,growth inhibition,[5]; at 33.0 µM,-31%
same,growth inhibition,[5]; [18],62%
same,growth inhibition,[5]; at 50.0 µM,14.2%
same,growth inhibition,[5]; at 100.0 µM,-30%
same,growth inhibition,[6]; at 1.2 µM,-57%
same,growth inhibition,[6]; at 3.7 µM,-57%
same,growth inhibition,[6]; [17],39%
same,growth inhibition,[6]; at 11.0 µM,-62%
same,growth inhibition,[6]; at 33.0 µM,-53%
same,growth inhibition,[6]; [18],75% (active)
same,growth inhibition,[6]; at 50.0 µM,11.8%
same,growth inhibition,[6]; at 100.0 µM,-70%
same,growth inhibition,[7]; at 1.2 µM,-10%
same,growth inhibition,[7]; at 3.7 µM,-6%
same,growth inhibition,[7]; at 11.0 µM,-4%
same,growth inhibition,[7]; at 33.0 µM,-19%
same,growth inhibition,[7]; at 100.0 µM,-16%
same,growth inhibition,[8]; [17],-14%
same,growth inhibition,[8]; [18],33%
same,growth inhibition,[8]; at 50.0 µM,27.6%
same,growth inhibition,[9]; at 1.2 µM,15%
same,growth inhibition,[9]; at 3.7 µM,22%
same,growth inhibition,[9]; at 11.0 µM,20%
same,growth inhibition,[9]; at 33.0 µM,9%
same,growth inhibition,[9]; at 100.0 µM,8%
same,growth inhibition,[10]; [17],43%
same,growth inhibition,[10]; [18],59%
same,growth inhibition,[10]; at 50.0 µM,13.2%
same,growth inhibition,[11]; at 1.2 µM,-23%
same,growth inhibition,[11]; at 3.7 µM,-23%
same,growth inhibition,[11]; [17],33%
same,growth inhibition,[11]; at 11.0 µM,-24%
same,growth inhibition,[11]; at 33.0 µM,-5%
same,growth inhibition,[11]; [18],75% (active)
same,growth inhibition,[11]; at 50.0 µM,53.7%
same,growth inhibition,[11]; at 100.0 µM,-36%
same,growth inhibition,[12]; at 1.2 µM,-22%
same,growth inhibition,[12]; at 3.7 µM,-19%
same,growth inhibition,[12]; at 11.0 µM,-26%
same,growth inhibition,[12]; at 33.0 µM,-32%
same,growth inhibition,[12]; at 100.0 µM,-24%
same,growth inhibition,[16]; at 1.2 µM,-6%
same,growth inhibition,[16]; at 3.7 µM,-2%
same,growth inhibition,[16]; at 11.0 µM,-17%
same,growth inhibition,[16]; at 33.0 µM,-17%
same,growth inhibition,[16]; at 100.0 µM,-14%
same,growth inhibition,[14]; [17],34%
same,growth inhibition,[14]; [18],67%
same,growth inhibition,[14]; at 50.0 µM,14.7%
same,growth inhibition,[15]; at 1.2 µM,-14%
same,growth inhibition,[15]; at 3.7 µM,-4%
same,growth inhibition,[15]; at 11.0 µM,-19%
same,growth inhibition,[15]; at 33.0 µM,-28%
same,growth inhibition,[15]; at 100.0 µM,-42%
